Assay results published in PubChem BioAssay (NCI).
The panel holds about 83,000 compounds, 20% with a hit somewhere; the sample as a whole holds those more often.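 In brief: 96-well plates, 48 h treatment, single concentration, percent growth endpoint.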 A number with no mark means an inactive call. Activity calls are given as the source filed them. Rule for the calls: active = growth percent below 10; inactive = the rest.

Columns and labels:
Assay in all cases: NCI-60 one-dose screen, 48 h (100 = growth as untreated, 0 = no growth, -100 = all killed)
Conditions in all cases: 10 µM unless noted
SR leukemia = tested on: SR leukemia
RPMI-8226 leukemia = tested on: RPMI-8226 leukemia
OVCAR-8 ovarian = tested on: OVCAR-8 ovarian
OVCAR-5 ovarian = tested on: OVCAR-5 ovarian
OVCAR-4 ovarian = tested on: OVCAR-4 ovarian
SK-OV-3 ovarian = tested on: SK-OV-3 ovarian
IGROV1 ovarian = tested on: IGROV1 ovarian
OVCAR-3 ovarian = tested on: OVCAR-3 ovarian
HS 578T breast = tested on: HS 578T breast
NCI/ADR-RES ovarian = tested on: NCI/ADR-RES ovarian

Structure (SMILES) | growth (SR leukemia) | growth (RPMI-8226 leukemia) | growth (OVCAR-8 ovarian) | growth (OVCAR-5 ovarian) | growth (OVCAR-4 ovarian) | growth (SK-OV-3 ovarian) | growth (IGROV1 ovarian) | growth (OVCAR-3 ovarian) | growth (HS 578T breast) | growth (NCI/ADR-RES ovarian)
Cn1cc(-c2nonc2-c2cn(C)c3ccccc23)c2ccccc21 | 16% | 14.2% | 17.4% | 35.5% | 56.1% | 18.7% | 45.9% | 0.348% (active) | 30.7% | 17.4%
COc1cc2c(cc1OC)C(C)N(S(N)(=O)=O)CC2 (stereo not given) | 82.3% | 96.4% | 97% | 82.6% | 105% | 103% | 97.9% | 99.2% | 105% | 96.9%
COCCNC(=O)Nc1ccc2nc(-c3cccs3)c(-c3cccs3)nc2c1 | 67% | 92.1% | 93.4% | 87.9% | 98.2% | 98.8% | 89% | 106% | 93.6% | 90.1%
CN1CCN(C(=O)c2ccc(NC(=O)c3cc4c(nn3)NCCN4Cc3cc(Cl)ccc3Cl)cc2)CC1 | 0.181% (active) | 65.3% | 91.1% | 56.4% | 72.8% | 88.4% | 81.3% | 89.8% | 76.9% | 95.7%
C1CN(SSN2CCOCC2)CCO1 | 13.3% [100 µM] | 1.55% [100 µM] (active) | -25.2% [100 µM] (active) | 35.8% [100 µM] | -51.7% [100 µM] (active) | 101% [100 µM] | 54.8% [100 µM] | -82.2% [100 µM] (active) | 41% [100 µM] | 2.69% [100 µM] (active)
COc1ccc(-c2ccc(-c3ccc(C(=N)N)cc3)s2)cc1Cl | -7.28% (active) | -34.4% (active) | -18.2% (active) | 14.2% | -42% (active) | 93% | -87.5% (active) | -88% (active) | 44.9% | 78%
CCSC(SCC)c1ccc(Cl)cc1 | 109% | 106% | 107% | 109% | 108% | 101% | 117% | 113% | 102% | 97.1%
O=C(Nc1cccc(Cl)c1)Nc1cccc(Cn2c(=O)[nH]c3ccc(Oc4ncccn4)cc3c2=O)c1 | 21.4% | 25.3% | 37.4% | 81.7% | 13.3% | 70.7% | 62% | 33.5% | 51.8% | 95.5%
CCN(CC)c1ccc(\C=N/N=C(N)/C(N)=N\N=C/c2ccc(N(CC)CC)cc2)cc1 | 87.6% | 99% | 99% | 126% | 110% | 102% | 105% | 115% | 103% | 101%
COc1cc(-c2cncn2-c2ccc(-c3nc4ccc(F)cc4s3)cc2)ccc1F | 73% | 53.6% | 78.1% | 75.7% | 85.6% | 106% | 52.8% | 97.5% | 97.4% | 80.3%
Nc1ncc(-c2ccc3ncnc(Nc4cccc(Cl)c4)c3c2)cn1 | 33.6% | 44.5% | 46.8% | 26.4% | 70% | -10% (active) | 5.88% (active) | 27.3% | 16.4% | 52.2%
O=C(Nc1ccccc1O)c1ccc(CNC(=O)c2sccc2Nc2ccnc(C(F)(F)F)c2)cc1 | 36.2% | 24.3% | 35.8% | 45.6% | 48.3% | 57.2% | 41% | 41.3% | 14.6% | 24.1%
CC(=O)/C(=C\c1c(-c2ccccc2)[nH]c2ccccc12)S(C)(=O)=O | -25.2% (active) | -32.2% (active) | 40.9% | 78.3% | -29.6% (active) | 35.9% | 54.1% | -54.6% (active) | 3.31% (active) | -19.5% (active)
O=C(/C=C/c1cn(-c2ccccc2)nc1-c1ccc(Cl)cc1)c1ccc(F)cc1 | 40.8% | 67.5% | 80.6% | 99.3% | 71.9% | 82.6% | 81.1% | 78.8% | 95.7% | 69.8%
CC1OC(n2c3ccccc3c3c4c(c5c6ccccc6[nH]c5c32)C(=O)N(CCN2CCCC2)C4=O)CC(O)C1O (stereo not given) | -2.62% (active) | 5.56% (active) | 53.1% | 78.1% | 22.9% | 32.1% | 48.9% | 60.2% | 58.2% | 54.1%
Cc1cc(C)c2c(c1)N(C)c1ncnc(-n3cnc4cc(C)ccc43)c1CC2C (stereo not given) | 4.51% (active) | 9.87% (active) | 17.1% | 76.6% | 61.5% | 3.2% (active) | 44.7% | 8.19% (active) | 25.1% | 14.6%
CCOC(=O)n1cc(-c2nonc2-c2cn(C(=O)OCC)c3ccc(Br)cc23)c2ccccc21 | 78.4% | 88.9% | 85.6% | 64.4% | 79.1% | 79.8% | 52.6% | 79.1% | 87% | 86.5%
Cc1ccc(-c2nc(N3CCCNCC3)c3oc(-c4ccc(C)cc4)nc3n2)cc1 | -44.5% (active) | -51% (active) | -58.6% (active) | 78.5% | 2.2% (active) | 98.1% | 12.2% | -67.7% (active) | 110% | 16.3%
COc1ccc(Nc2ncc(Br)c(NCCCNC(=O)C3CCCC3)n2)cc1 | 47% | 49.3% | 36.7% | 54.6% | 56.7% | 30.6% | 14.1% | 46.6% | 29.2% | 51.5%
CC(C)(C)[Si](C)(C)OC1[C@@H](CNC(=O)NC(=O)NC(N)=O)O[C@@H](n2cnc3c(NC(=O)Nc4ccccc4)ncnc32)[C@H]1O[Si](C)(C)C(C)(C)C (stereo not given in full) | 40.8% | 69.1% | 23% | 96.1% | 66.7% | 65.4% | 78.4% | 68.4% | 77.1% | 85.3%
Cc1sc2nc(NCCc3c[nH]c4ccc(Cl)cc34)[nH]c(=O)c2c1C | 15.7% | 18.8% | 38.5% | 62.5% | 60% | 60.6% | 50.8% | 64.7% | 25.4% | 47.1%
O=C(/C=C/c1ccco1)Nc1ncc(Cc2cccc(C(F)(F)F)c2)s1 | 9.93% (active) | 12.4% | 8.79% (active) | 30.3% | 4.64% (active) | 16.9% | 4.48% (active) | -33.3% (active) | 0.428% (active) | -4.7% (active)
c1ccc(Cn2cc3c(c2)-c2oncc2CC3)cc1 | 39.3% | 8.25% (active) | 36.4% | 25.1% | 64.1% | 13.5% | 34.9% | -23.8% (active) | 1.9% (active) | 0.523% (active)
COc1ccc(/C=N/C2=C(C#N)C(c3ccccc3)c3ccc4ccccc4c3O2)cc1 (stereo not given) | 23.6% | 8.19% (active) | 14.1% | 26.7% | 56.6% | 21.6% | 26.2% | 2.08% (active) | 29.8% | 4.68% (active)
CC(C)COc1nc2c(c(=O)n(C)c(=O)n2C)n1C | 90.8% | 110% | -6.67% (active) | 112% | 97.7% | 90.7% | 109% | 106% | 100% | 99.8%
Cn1ccnc1C(=O)/C=C/c1ccc(CC(=O)Nc2cc(C(F)(F)F)cc(C(F)(F)F)c2)cc1 | 39.4% | 55% | 41% | 83.8% | 78.8% | 109% | 71.4% | 62.6% | 66.6% | 65.3%
